# This is a sample that favours compounds with a hit; in the whole collection about 2.1% have one here.
# Abeta yeast res = qHTS for compounds that reverse cellular toxicity of Amyloid beta (A-beta) peptide in yeast: Primary Screen; yeast expressing A-beta42, growth rescue, OD600, 48 h; response scale: 0% DMSO, 100% iron-clioquinol control; Potency, µM (top dose mostly 46.1 µM), hits mostly activators; hit rate 0.063% among 410,000; AID 1347071, 2019; also: nearly all actives have a fitted effect of over 55% in size
#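 Yeast A-beta toxicity model in growth medium with pinned compounds, 48 h at 30 C; growth read as absorbance at 600 nm. Normalized to FeCl3/clioquinol equimolar mix (positive) and DMSO (negative).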
# aSyn rescue = qHTS of alpha-syn Inhibitors; Yeast expressing alpha-synuclein, growth rescue, BacTiter-Glo, 24 h; Potency, µM (highest dose often 46.1 µM), for inactives: at the top dose growth rescue (activation), hits mostly activators; hit rate 0.14% among 370,000; AID 652106, 2013; also: % of control where 0% means no effect; nearly all actives have a fitted effect of over 65% in size
#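 Galactose-induced alpha-syn yeast (OD600=0.02, raffinose-pregrown) + pinned cpd, 24 hr, 30 deg C; growth by BacTiter-Glo luminescence. Growth restoration scores as activation.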
# TDP-43 yeast inh = qHTS of TDP-43 Inhibitors; TDP-43 expressing yeast growth rescue, BacTiter-Glo, 24 h; Potency, µM (top dose mostly 46.1 µM), without a hit: at the top dose growth rescue (activation), actives largely listed as activators; hit rate 1.8% among 410,000; AID 652104, 2013; also: % of control where 0% means no effect; nearly all actives have a fitted effect of over 50% in size
#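 In this qHTS, compounds that restore growth of yeast expressing TDP-43 appear as activators. Cells (OD600=0.02, galactose medium, raffinose-pregrown) are incubated with compound 24 hr at 30 deg C and growth is quantified by BacTiter-Glo.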
# FUS yeast rescue = qHTS for Suppressors of FUS Proteinopathy: Primary screen using FUS-linked yeast assay; S. cerevisiae FUS-expressing, growth rescue, OD600, 24 h; Potency, µM (doses to about 76.6 µM), actives largely listed as activators; hit rate 0.24% among 390,000; AID 1347120, 2019;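 also: plate controls were DMSO vehicle for no effect and reference control for full effect; nearly all actives have a fitted effect of over 55% in size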
#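 Yeast expressing FUS under galactose induction, OD 0.005 in 2% galactose medium; compounds in a dilution series, 24 h at 30C. Growth rescue by absorbance at 600 nm; CP55940 positive control, DMSO negative.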
# The depositor's hits bear a star; i = inactive; ? = inconclusive; / = no result shown; ! = a repeat was not active; [ ] = remark or other dose. Calls follow the shape of the dose curve; as a rule, active = well fitted curve in the direction sought with a large enough effect; inconclusive = small, poorly fitted or top-dose-only effect, or another doubt; inactive = no such curve, though single readings can be large; an effect the other way counts as inactive or inconclusive. Potency is read from the fitted curve at half-maximal effect.
SMILES,Abeta yeast res,aSyn rescue,TDP-43 yeast inh,FUS yeast rescue
O=C1C=C(c2ccccc2C(F)(F)F)C[C@@H](c2ccc3c(c2)OCO3)C1,i,14.9%,17.8µM*,i
Cc1cc(C(=O)CCl)c(C)n1CCc1ccccc1,i,-11.3%,10µM*,i
O=C(CCc1ccccc1)NNC(=O)c1cc(Cl)ccc1O,i,3.7%,-11.0%[1.82 µM],i
COC(=O)c1cc(C)nc2c1c(=O)nc(SCc1cccc(C)c1)n2C1CC1,i,/,12.4%,i
COc1cc(OC)c(NC(=O)C(C)n2nc(-c3ccc(C)cc3)c3c(c2=O)CCCC3)cc1Cl (stereo not drawn),i,/,0.0%,?
COc1ccc(/C=C2\SC(=O)NC2=S)cc1OC,i,-15.9%,8.91µM*,i
CC(=O)N1CCCc2cc(S(=O)(=O)N3CCCC(C(=O)Nc4cccc(Cl)c4C)C3)ccc21 (stereo not drawn),i,/,11.3%,i
CC1(C(=O)NCc2ccc(F)c(F)c2)Cc2c(-c3ccccc3)ccnc2O1 (stereo not drawn),i,9.1%,35.5µM*,i
O=S(=O)(NCCS(=O)(=O)N1CCN(c2cccc(Cl)c2)CC1)c1ccc(F)cc1,i,/,16.9%,i
Cc1ccc(NC(=O)C(Cc2ccccc2)NS(=O)(=O)c2ccc3c(c2)c(=O)n(C)c(=O)n3C)c(C)c1 (stereo not drawn),i,/,-6.6%,i
O=C(NCc1ccc(Cl)cc1)c1cc(-c2cccs2)on1,i,4.6%,-15.3%,i
COc1ccc(/C=C2\C(=O)ON=C2c2ccccc2)cc1,i,13.7%,?,i
S=C1SCCCN1Cc1ccc(Cl)cc1,i,2.2%,11.2µM*,i
Cc1ccc(CNC(=O)CO/N=C/c2ccc3c(c2)OCO3)cc1,i,6.1%,20µM*,i
COc1ccc(C2C(C(=O)Nc3ccccc3)=C(C)Nc3nc(-c4ccccc4Cl)nn32)cc1OC (stereo not drawn),i,/,28.2%,?
COc1ccc(N(C(=O)c2snc(C(N)=O)c2N)C(C(=O)NCc2ccccc2)c2ccc(O)cc2)cc1OC (stereo not drawn),i,-0.3%,-3.0%,?
CCCCNC(=O)C1(C)CCCCN1C(=O)c1ccc2c(c1)C(C)(C)CCC2(C)C (stereo not drawn),i,6.1%,20µM*,i
C#CCNC(=O)C[C@H]1C[C@@]2(C(=O)OCC)CCCC3=C2N(CCC3)C1=O,/,/,/,i
Cc1cccc(-n2nnc(C(=O)NCc3ccccc3)c2N)c1,i,-8.8%,24.7%,i
Clc1ccccc1N=C1NN=C(c2cccs2)CS1,i,7.5%,11.2µM*,i
O=S(Cc1ccc(Br)cc1)Cc1nnc(SCc2ccc(Cl)cc2)n1-c1ccccc1 (stereo not drawn),i,?,6.31µM*,/
Cc1nc(SCC(=O)N(C)Cc2ccco2)c2c(C)c(C)sc2n1,i,4.1%,22.4µM*,i
O=C(Nc1ccc(NC(=O)c2cccs2)cc1)c1ccc2c(c1)OCCO2,i,?,-0.8%,i
O=C(CCCCl)NC(=S)Nc1cc(C(F)(F)F)ccc1N1CCOCC1,?,0.0%,12.6µM*,i
Cc1ccc(OCC(=O)NCC2(N3CCN(C)CC3)CCCCC2)cc1C,i,/,-5.6%,i
SMILES,Abeta yeast res,aSyn rescue,TDP-43 yeast inh,FUS yeast rescue
CCCOc1ccc(F)cc1-c1cc(C(=O)NCc2ccco2)[nH]n1,i,?,14.1µM*,i
S=c1[nH]nc(Cc2sc(-c3ccccc3)nc2-c2ccccc2)o1,i,-65.6%,12.6µM*,?
CN1CCCN(S(=O)(=O)c2ccc3c(c2)CCC(=O)N3)CC1,/,/,/,i
COc1cccc2cc(-c3nnc(Nc4ccccc4C)s3)c(=O)oc12,i,/,5.8%[9.22 µM],i
C=CCc1ccccc1OCC(=O)N/N=C/c1ccc(OC(C)=O)cc1OC(C)=O,i,12.6µM*,-7.8%,i
Cc1csc(NC(=O)Cc2ccc(Cl)cc2)n1,i,-5.7%,?,i
COc1ccccc1N1CCN(C(=O)c2cc(-c3ccc(F)cc3)on2)CC1,i,-1.4%,12.6µM*!,i
COc1ccc(Cc2c(-c3ccccc3)nc3ccc(Cl)cn23)c(C)c1,i,4.6%,0.0%,i
COc1cccc(-c2nnc(NC(=O)c3ccc(Cl)s3)o2)c1,?,?,10µM*,i
COc1ccc([N+](=O)[O-])cc1NC(=O)C(C)OC(=O)C1CCCC1 (stereo not drawn),i,-2.9%,26.7%,i
O=C(Nc1nc2ccccc2s1)c1cnccn1,i,-1.8%,18.2%,i

# High-throughput results as filed in PubChem.
